Bioassay records: PubChem BioAssay, National Center for Advancing Translational Sciences (NCATS)
rTrxR1 inhibitor – blocks rat thioredoxin reductase 1; recombinant rTrxR1, NADPH fluorescence consumption, selenite substrate; Potency, µM (series often up to 114 µM), for the others: top-dose activity change, negative = inhibition, hits mostly inhibitors; 390,000 tested, 1% active; note: % is set by controls: 0 for no effect and ±100 for the full control effect; nearly all actives have a fitted effect of over 65% in size
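Rat TrxR1 (90 nM in the dispensed reagent) was pre-reduced with 400 uM NADPH for 5 min at room temperature, then incubated with compound for 15 min. After 400 uM selenite was added, NADPH fluorescence (Ex 340/Em 450 nm) was followed for 8 min.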
12-LOX inh – inhibitors of human 12S-lipoxygenase ALOX12 | P18054 | purified 12hLO, xylenol orange hydroperoxide absorbance | Potency, µM (highest dose often 108 µM), for inactives: at the top dose activity change, negative = inhibition, most hits filed as inhibitors | 580,000 tested, 1.1% active | AID 1671190; note: % is set by controls: 0 for no effect and ±100 for the full control effect
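Purified human 12hLO at 150 nM in 25 mM Hepes, 0.01% Triton X-100, pH 7.0, preincubated 15 min at room temperature with compound. Reaction started with 40 uM arachidonic acid, 30 min at room temperature. Hydroperoxide measured by Fe-xylenol orange, 573/405 nm absorbance ratio.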
TrxR1 substrate – substrates of rat thioredoxin reductase 1 | purified TrxR1 substrate turnover, NADPH consumption readout | Potency, µM (series often up to 114 µM), for inactives: at the top dose activity change, negative = substrate turnover | 390,000 tested, 0.01% active | AID 588456; note: % is set by controls: 0 for no effect and ±100 for the full control effect; nearly all actives have a fitted effect of over 50% in size
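Rat TrxR1, dispensed at 90 nM, was prereduced with 400 uM NADPH (final) for 5 min at ~22 deg C, then incubated with compound 15 min before 400 uM selenite. A first-read NADPH fluorescence drop versus no-compound background flagged substrates.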
Apoferritin bind – binds horse apoferritin like a general anesthetic | AID 485281 | apoferritin/1-aminoanthracene competitive binding, fluorescence | 350,000 tested, 0.074% active | Potency, µM (doses to about 77.5 µM), for the others: at the highest dose activity change, negative = displacement, most hits filed as inhibitors; note: % is set by controls: 0 for no effect and ±100 for the full control effect; nearly all actives have a fitted effect of over 20% in size
Target sequence (P02791 2-175 limits assumed): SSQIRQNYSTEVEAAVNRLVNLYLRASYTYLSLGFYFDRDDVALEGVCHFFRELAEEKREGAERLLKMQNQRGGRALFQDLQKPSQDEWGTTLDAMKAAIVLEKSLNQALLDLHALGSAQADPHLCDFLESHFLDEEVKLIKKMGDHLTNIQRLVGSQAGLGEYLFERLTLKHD
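Horse-spleen apoferritin (10 uM) was mixed with 50% saturated 1-aminoanthracene in PBS, exposed to compounds for 10 min at room temperature, and read for fluorescence (ex 380 nm, em 535 nm). Competitive displacement was fitted with a four-parameter Hill equation.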
Glioma ERSR ind – ER stress response induction in glioma. U87-MG GRP78 promoter luciferase reporter, 16 h. Potency, µM, without a hit: at the top dose activation, hits mostly activators. 420,000 tested, 0.02% active. AID 602332; note: series mostly up to about 76 µM; % of control where 0% means no effect; nearly all actives have a fitted effect of over 35% in size
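Stably transfected U87-MG glioma cells carrying a GRP78-based luciferase sensor; 16 h compound incubation. Luminescence end-point read 10 min after Bright-Glo addition at room temperature.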
IDH1 R132H inh – inhibitors of human mutant IDH1 R132H. 390,000 tested, 0.093% active. Potency, µM (doses to about 76.6 µM), for the others: at the top dose activity change, negative = inhibition, hits mostly inhibitors. IDH1-R132H enzyme, NADPH consumption, diaphorase/resazurin fluorescence; note: % is set by controls: 0 for no effect and ±100 for the full control effect; nearly all actives have a fitted effect of over 65% in size
Target sequence (O75874 whole entry R132H, stated change not applied): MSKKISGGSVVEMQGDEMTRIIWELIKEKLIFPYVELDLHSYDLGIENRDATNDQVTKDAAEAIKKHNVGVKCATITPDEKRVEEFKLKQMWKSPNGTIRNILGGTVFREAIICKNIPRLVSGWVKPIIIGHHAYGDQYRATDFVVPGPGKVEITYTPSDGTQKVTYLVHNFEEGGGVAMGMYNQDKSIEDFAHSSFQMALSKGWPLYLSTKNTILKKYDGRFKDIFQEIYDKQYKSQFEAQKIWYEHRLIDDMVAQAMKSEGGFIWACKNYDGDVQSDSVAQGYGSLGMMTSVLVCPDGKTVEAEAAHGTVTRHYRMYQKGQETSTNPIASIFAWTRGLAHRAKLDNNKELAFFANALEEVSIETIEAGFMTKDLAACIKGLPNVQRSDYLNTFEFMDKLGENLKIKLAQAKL
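IDH1-R132H (0.5 ug/mL dispensed) in pH 7.5 Tris buffer was preincubated 30 min with compound, then given a substrate mix of 0.016 mM NADPH and 2 mM alpha-KG for 80 min at room temperature; remaining NADPH was read by diaphorase/resazurin fluorescence.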
Numbers without * were called inactive; ? = inconclusive; · = not tested or not shown; [ ] = remark or other dose. Rows were chosen to be rich in hits. Some 1.7% of all compounds tested hit in one or more screens of this group. Calls come from the whole dose curve; as a rule, active = well fitted curve in the direction sought with a large enough effect; inconclusive = small, poorly fitted or top-dose-only effect, or another doubt; inactive = no such curve, though single readings can be large; an effect the other way counts as inactive or inconclusive. Potency is the fitted concentration of half-maximal effect.

SMILES | rTrxR1 inhibitor | 12-LOX inh | TrxR1 substrate | Apoferritin bind | Glioma ERSR ind | IDH1 R132H inh
O=C(CSc1nc2ccccc2c(=O)[nH]1)c1ccc(O)c(O)c1 | 50µM* | ? | -17% | 0% | 13% | 9%
O=C(CCNc1ncnc2nc[nH]c12)NCCC1CCN(Cc2ccccc2)CC1 | · | 8% | · | · | · | ·
CCOc1ccc(C2NC(=O)NC(C)=C2C(=O)Nc2cccc(C(F)(F)F)c2)cc1OC (centres undefined) | · | 1% | · | · | · | ·
O=C1Nc2ccc(S(=O)(=O)NCc3ccco3)c3cccc1c23 | 45µM* | ? | 9% | · | -3% | 18%
Cc1cc(F)ccc1NC(=O)c1cc(-c2ccc[nH]2)n[nH]1 | · | 18µM* | · | · | · | ·
O=S(=O)(Nc1cc(Sc2ncn[nH]2)c(O)c2ccccc12)c1ccccc1 | 11µM* | ? | 25µM* | -15% | -16% | 24%
Cc1ccc(S(=O)(=O)/C=C\C#N)cc1 | · | 64% | · | · | -10% | ·
CCOC(=O)C(CC)Sc1nnc(CSc2ncccn2)n1-c1ccc(Cl)cc1 (centres undefined) | · | 6% | · | · | · | ·
O=C(C#Cc1ccccc1)c1cccc([N+](=O)[O-])c1 | 0.1µM* | -8% | -4% | -15% | -13% | 5%
CCOC(=O)c1c(-c2ccc(C)o2)csc1NC(=O)CSc1nnc(C)s1 | 8.9µM* | -11% | -2% | ? | -2% | 9%
CCOC(=O)NNC(=S)NCC1CCCO1 (centres undefined) | · | 6.3µM* | · | · | · | ·
Cc1nn(C(C)C(=O)NCCCN2CCCCC2C)c(=O)c2c1sc1ccccc12 (centres undefined) | 15% | -14% | 5% | -14% | -2% | -3%
CCOC(=O)c1cc2cc(CC)ccc2[nH]1 | · | 0% | · | · | · | ·
CCCN1CCC2(Cc3ccccc3CN([S+](=O)([O-])c3ccccc3)C2)C1 (centres undefined) | · | 10%[6.33 µM] | · | · | · | ·
O=C(NC(=S)Nc1ccc(-c2ccccc2)cc1)c1ccccc1 | -8%[57.1 µM] | ? | -2%[57.1 µM] | · | 13% | -1%
Cc1ccccc1C(=O)Nc1ccnn1C1CCN(C(=O)C2CC2(F)F)CC1 (centres undefined) | · | 39% | · | · | · | ·
CC(=O)Nc1ccccc1-c1c(C)nn2c1N(C(=O)Cc1ccccc1)CCC2 | · | 6%[176 µM] | · | · | · | ·
O=c1[nH]c(C2CCN([S+](=O)([O-])c3cccc(C(F)(F)F)c3)CC2)nn1-c1ccc(F)cc1 | · | 33% | · | · | · | ·
NCC(=O)N1CCCC(N2CCN(c3cccc(Cl)c3)CC2)C1 (centres undefined) | · | -3% | · | · | · | ·
O=C(/C=C/c1ccco1)Nc1nc(-c2ccccn2)cs1 | 14µM* | -10% | 9%[0.0914 µM] | -13% | -3% | 0%
Cc1cccc(/C=N\N=C\c2cccc(C)c2)c1 | 16%[57.1 µM] | 13% | 6%[57.1 µM] | -16% | 5% | 7%
Cc1ccc(/C=N/Nc2nc(C)cc(C)n2)cc1 | 13%[57.1 µM] | ? | -3%[57.1 µM] | 0% | 12% | -4%
COc1cccc2oc(SC)cc(=O)c12 | · | · | · | -15%[163 µM] | -10% | ·
CCN1/C(=C/c2ccc3cc(C)ccc3[n+]2CC)Sc2cc(C)c(C)cc21 | 18%[57.1 µM] | 50µM* | -4%[57.1 µM] | -12% | -12% | -3%
O=S(=O)(NC(=S)NC1CCCCC1)c1ccc(Cl)cc1 | 2.8µM* | -29% | 2% | -14% | -1% | -1%
SMILES | rTrxR1 inhibitor | 12-LOX inh | TrxR1 substrate | Apoferritin bind | Glioma ERSR ind | IDH1 R132H inh
O=C(O)c1ccccc1-c1ccccc1C(=O)Nc1ccc(-c2nc3cc(Cl)ccc3o2)cc1 | -17% | 45µM* | -4% | -6% | 16% | 1%
CC(=O)Nc1ccc(-c2csc(NC(C)(C)C)n2)cc1 | · | 10µM* | · | · | · | ·
O=C1/C(=C/c2ccco2)SC(=S)N1CCC(=O)N1CCCCC1CCO (centres undefined) | 32% | 45µM* | 12% | -8% | -3% | 3%
COC(=O)c1cc(Br)c(O)c(Br)c1 | · | -20% | · | · | · | ·
Oc1c(C=Nc2ccccc2)sc(=S)n1Cc1ccccc1 | 4%[57.1 µM] | 8.9µM* | 6%[57.1 µM] | -20% | 3% | 5%
O=C(COC(=O)c1ccc(Cl)c([N+](=O)[O-])c1)NC1CCCC1 | 6% | 9% | 5% | -9% | 1% | 1%
CCCN(CCC)CC1=C(C(=O)OCC)C(c2ccc(C)cc2)NC(=O)N1 (centres undefined) | · | 14µM* | · | · | · | ·
Cc1nn(Cc2n[nH]c(=S)n2Cc2ccccc2)c(C)c1Cl | ? | 45µM* | -8% | -17% | 4% | -1%
O=C(O)c1ccccc1N/N=C/c1cc(Br)cc(Br)c1O | 7% | 45µM* | -4% | -6% | -1% | 1%
CCN(CC)/[N+]([O-])=N/Oc1cc(O/N=[N+](\[O-])N(C)C)c([N+](=O)[O-])cc1[N+](=O)[O-] | 11µM* | · | -10% | -15% | -13% | ·
CCOC(=O)c1cnc2c(F)ccc(F)c2c1Sc1ccccc1 | 56µM* | ? | -11% | -16% | ? | -10%
N#Cc1cccc(OCC(=O)c2ccc3c(c2)CCC3)c1 | · | -2% | · | · | · | ·
CC(C)NC(=O)C(C)N1CCN(S(=O)(=O)c2ccc3ccccc3c2)CC1 (centres undefined) | 17% | 1.4µM* | 3% | 4% | -3% | 15%
CCn1nccc1C(=O)N1C[C@@H](COC)[C@H](c2nc(C3CC3)no2)C1 | · | 21% | · | · | · | ·
O=[N+]([O-])c1ccc(NS(=O)(=O)c2ccc(I)s2)c([N+](=O)[O-])c1 | · | 16µM* | · | · | · | ·
Cc1ccc(C(C)NC(=O)c2cccs2)cc1 (centres undefined) | 28% | 10µM* | 8% | · | -3% | 0%
O=C(/C=C/c1ccc(-c2ccc(Cl)cc2Cl)o1)c1ccccc1 | · | 1.6µM* | · | · | · | ·
COc1ccc(C(=O)/C=C/c2ccc(F)cc2)c(OC(=O)c2ccccc2Br)c1 | · | 2% | · | · | · | ·
O=c1/c(=C\c2ccc(O)cc2)sc2nc(-c3ccccc3)c(-c3ccccc3)n12 | 20% | 7% | -2% | 3% | -5% | -7%
O=C(/C=C/c1ccccc1)N1CCOCC1 | 29% | 5% | 4% | 0% | 0% | -4%
O=C(Cc1ccc(S(=O)(=O)N2CCOCC2)s1)Nc1cc(C(F)(F)F)ccc1N1CCCC1 | -6%[57.1 µM] | ? | -6%[57.1 µM] | · | -5% | -2%
Cc1ccc(Nc2nc3ccccc3nc2Nc2c(C)n(C)n(-c3ccccc3)c2=O)cc1 | ? | -2% | -9% | -4% | -3% | -9%
COc1ccccc1Cc1c(-c2ccccc2)nc2c3ccccc3ccn12 | · | 0% | · | · | · | ·
Cc1ccc2c(CC(=O)N(Cc3ccc(Cl)cc3)Cc3ccco3)coc2c1 | 50µM* | ? | -12% | 95% | · | ·
CN1CCOc2c(C(=O)NCCc3cnc[nH]3)cc(-c3ccccc3)cc21 | · | 68%[176 µM] | · | · | · | ·
O=C(NCc1ccccn1)C1CCN(C2CCN(Cc3cccc(F)c3)CC2)CC1 | · | 4% | · | · | -5% | 5%
Oc1c(Br)cc(Br)cc1C=NCc1ccc(F)cc1 | -13% | 40µM* | -7% | -5% | -5% | -10%
C/C(=N\NC(=O)c1cc2c(s1)CCC(C)C2)c1ccc[nH]1 (centres undefined) | 21% | 19% | 3% | · | -2% | -3%
O=C(NCc1ccccc1Cl)c1cnc2ccccc2n1 | -1% | 1% | -4% | 2% | 0% | 6%
Cc1ccc(C2=NC3(CCN(C(=O)COc4cccc(C)c4)CC3)ON2)cc1 | · | 89µM* | · | · | · | ·
